Hits are enriched below; roughly 1.9% of the tested compounds scored in any of these assays.
Efa HMGR inh – inhibitors of class II HMG-CoA reductase from Enterococcus faecalis; inhibition, % at 10 µM; AID 1066; 0.41% of 190,000 active; purified E. faecalis HMGR, NADPH absorbance 340 nm kinetic;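 active means inhibition above a set limit, the median over all tested compounds plus 3 SD, cut at about 9.5% in these data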;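 further: enzyme runs in reverse so mevalonate oxidation gives rising NADPH absorbance; 0% = complete reaction with DMSO and 100% = background rate lacking mevalonate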
Calpain2 inh – inhibitors of pig calpain II | 0.37% of 220,000 active | AID 1236 | inhibition, % at 16 µM | purified calpain II, fluorogenic peptide substrate, 30 min;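 active means inhibition above about 50%, limit read from the data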
PGE2 EP2 inh – EP2 receptor (human) inhibition; P43116; C6 glioma cells expressing human EP2, cAMP TR-FRET; cells stimulated with saturating PGE2; inhibition, % at 25 µM; 0.52% of 260,000 active; AID 1422;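 active means percent inhibition above 40 after rounding to a whole number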;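 further: rat C6 glioma host cells with rolipram phosphodiesterase inhibitor present; the protocol text gives 20 µM as final concentration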
Furin inh – human furin inhibition; AID 463115; inhibition, % at 20 µM or 30 µM; 0.061% of 220,000 active; purified furin, fluorogenic substrate cleavage; P09958; in the data active means inhibition above about 25%
Target sequence (P09958 108-714 limits assumed): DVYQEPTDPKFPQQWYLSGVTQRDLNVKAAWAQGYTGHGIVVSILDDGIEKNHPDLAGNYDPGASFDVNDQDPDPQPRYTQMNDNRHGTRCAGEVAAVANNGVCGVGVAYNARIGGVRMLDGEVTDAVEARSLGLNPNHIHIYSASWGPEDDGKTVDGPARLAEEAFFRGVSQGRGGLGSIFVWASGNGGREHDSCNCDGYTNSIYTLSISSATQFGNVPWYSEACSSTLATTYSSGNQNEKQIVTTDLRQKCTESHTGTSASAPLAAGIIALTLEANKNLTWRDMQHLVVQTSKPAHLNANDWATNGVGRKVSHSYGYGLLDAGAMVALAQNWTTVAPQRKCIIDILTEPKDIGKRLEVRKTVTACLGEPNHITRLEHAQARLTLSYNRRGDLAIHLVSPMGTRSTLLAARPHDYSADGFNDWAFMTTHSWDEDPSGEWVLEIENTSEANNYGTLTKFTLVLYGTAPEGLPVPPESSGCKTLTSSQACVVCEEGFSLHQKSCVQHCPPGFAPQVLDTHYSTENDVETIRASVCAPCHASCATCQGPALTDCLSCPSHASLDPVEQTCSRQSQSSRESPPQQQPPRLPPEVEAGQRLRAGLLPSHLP
EP2 modulator – modulators of human EP2 prostaglandin E2 receptor; P43116; EP2-expressing cells, cAMP HTRF FRET, PGE2 co-stimulation; induction, % at 25 µM; 0.83% of 260,000 active; AID 940;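 active means compounds whose cAMP rise, as percent of the full-agonist control response, exceeds 60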;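 further: rat C6 glioma line stably carrying human EP2 under a CMV promoter; the protocol text gives 20 µM as final concentration; 100% = response of wells given 1 µM PGE2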
The depositor's hits bear a star; i = inactive; / = no result shown; ! = repeats disagree.

SMILES	Efa HMGR inh	Calpain2 inh	PGE2 EP2 inh	Furin inh	EP2 modulator
O=C(CCN1CCCCC1)N1CCc2c([nH]c3ccccc23)[C@H]1c1cccnc1	/	/	43.3*	/	4.6
CCOCCCNc1ccc(N2C(=O)C3CCCCC3C2=O)cc1[N+](=O)[O-] (stereo not drawn)	-3.8	58.7*	2.7	-21.6	-68.9
COc1cccc(/C=C2/SC(=O)N(CC(=O)N3CCc4ccccc4C3)C2=O)c1OCC(=O)O	-2.4	5.2	9.6	-13.0	-13.8
O=C(NCc1ccco1)C1CCCN(S(=O)(=O)c2ccc(Br)cc2)C1 (stereo not drawn)	10.6*	26.0	6.9	-11.3	5.4
CCN(CC)CCNc1nc2c([nH]1)c(=O)[nH]c(=O)n2C	/	/	16.7	/	-5.8
O=c1c(-c2ccc(O)cc2)coc2cc(O)cc(O)c12	/	-9.2	9.6	-31.7	8.1
CCNc1nc(SCc2ccccc2)nc(N2CCOCC2)n1	-1.5	13.9	7.1	-24.7	63.0*
Cc1c(C(=O)N2CCC(C)CC2)sc2ncnc(N3CCN(c4ccccc4)CC3)c12	-1.2	63.0*	/	-11.0	-17.6
CC(=O)N(C)c1ccc(NC(=O)Nc2ccc(C)cc2)cc1	-0.9	51.4*	9.9	-17.1	-8.0
CC(=O)NCCn1c(SCC(=O)NCCC2=CCCCC2)nc2ccccc2c1=O	-10.7	12.8	6.9	-3.6	-27.0
NC(=O)c1nnn(Cc2cc(Cl)c(C(=O)c3ccc(Cl)cc3)c(Cl)c2)c1N	/	/	44.2*	/	-14.9
CCOC(=O)c1nnn(-c2nonc2N)c1-c1cccs1	2.2	-6.4	9.3	-13.1	11.6
Clc1ccc(C2(CN3CCCC(CN4CCOCC4)C3)CC2)cc1 (stereo not drawn)	/	/	4.5	/	-12.5
COc1ccccc1CC(=O)N1CCC[C@@H]1Cn1nc(-c2cccs2)ccc1=O	/	/	10.8	/	-22.1
O=C(O[C@@H]1Cc2c(O)cc(O)cc2O[C@@H]1c1cc(O)c(O)c(O)c1)c1cc(O)c(O)c(O)c1	14.2*	26.1	11.9	/	27.8
N#Cc1c(-c2ccc3c(c2)OCO3)cc(-c2ccc(F)cc2)nc1N	/	/	22.3	/	61.4*
Cc1cc(NC(=O)c2ccccc2F)n(-c2nc3ccccc3[nH]2)n1	-2.7	8.4	3.4	-23.0	33.9
CC1(C)Cc2ccccc2C(C(=O)Nc2ccccc2Cl)N1 (stereo not drawn)	/	/	10.0	/	62.8*
Cc1nc(SCc2ccc(O)c([N+](=O)[O-])c2)n[nH]1	-5.3	15.4	12.7	30.8*	27.0
O=CN/C=C/c1cc(O)ccc1O	/	-52.2	111.4*	2.7	-44.3
Cc1ccc(NS(=O)(=O)c2cc(C(=O)NCCSC3CCCCC3)ccc2C)cc1	4.4	56.5*	7.0	-15.8	-1.0
NC(N)=Nc1ccc(-c2ccc(N=C(N)N)cc2)cc1	/	/	48.5*	/	17.1
CCNC(=S)/N=C(/Nc1ccc(OC)cc1)Nc1nc(C)cc(C)n1	/	2.4	13.8	-15.0	15.2
Cc1ccc(CN(CCCN2CCOCC2)Cc2ccnn2C2CCCCO2)o1 (stereo not drawn)	/	/	9.1	/	-17.4
O=C(COC(=O)COc1ccc2ccccc2c1)NC1CCCc2ccccc21 (stereo not drawn)	-2.2	24.5	7.9	-22.1	6.2
SMILES	Efa HMGR inh	Calpain2 inh	PGE2 EP2 inh	Furin inh	EP2 modulator
O=C(COc1ccccc1C(=O)N/N=C\c1ccc(O)c(O)c1)N/N=C/c1ccc(O)c(O)c1	28.7*	-2.8	/	-12.6	5.5
CCOc1cc(C2C3=C(CCCC3=O)Nc3ccc4ncccc4c32)ccc1O (stereo not drawn)	12.2*	-23.4	3.7	-18.2	16.3
Cc1cc(S(=O)(=O)N2CCCCC2)ccc1-n1cnnn1	/	/	5.5	/	-19.2
CCOC(=O)c1c(NC(=O)COC)sc2c1CCC(C)C2 (stereo not drawn)	/	/	15.7	/	43.6
Cc1cc2cc(C)c(SCC(=O)NCc3ccc4c(c3)OCO4)nc2cc1C	/	/	22.0	/	84.5*
Cc1cc2n(n1)C(c1ccc3c(c1)OCO3)Nc1c(C)cccc1-2 (stereo not drawn)	-2.2	-61.7	14.1	-22.1	44.2
Cn1nc(C(C)(C)C)cc1C(=O)N1CCc2c(nc[nH]c2=O)C1	/	/	/	/	18.1
Cc1nc2c(c(=O)[nH]1)CCN(C(=O)c1ccc(Cn3cc(Cl)cn3)o1)C2	/	/	6.1	/	5.1
Cn1cnnc1SCC(=O)Nc1ccc2c(c1)CCC2	-5.1	-11.6	6.2	-12.8	-13.7
Cc1ccc(S(=O)(=O)n2[nH]c(=O)cc2NC(=O)c2cccs2)cc1	10.7*	43.0	3.0	-14.8	-14.7
Cc1ccccc1-c1noc(C23CC4CC(CC(C4)C2)C3)n1	-6.0	-22.6	3.1	0.9	22.2
O=C1Nc2ccccc2/C1=C/C(=O)c1cccs1	-1.9	9.0	68.5*	-16.1	-56.0
O=C1c2ccccc2C(=O)N1C1(C(=O)NC2(C(=O)O)CCCC2)CCCC1	/	/	42.2*	/	18.0
Fc1ccccc1Nc1nc(Cl)nc(Cl)n1	10.6*	-25.1	6.3	-15.5	29.9
Cc1cc(C=C2C(=O)NC(=S)NC2=O)c(C)n1-c1cccc(C(=O)O)c1	/	/	30.1	/	-62.6
Cc1cc2cc(CN(C(=O)Nc3ccc(F)cc3)C3CCCCC3)c(=O)[nH]c2cc1C	/	/	9.1	/	-3.1
CC(=O)CSc1nc2cc3c(cc2cc1C#N)OCCO3	10.5*	-37.3	18.4	-17.7	-12.7
CCc1cc(NCCCN2CCCC2=O)n2nc3nc(C)cc(C)c3c2n1	/	/	/	/	-7.9
CCOC(=O)c1c(NC(=O)CSc2nc3ccc(C)cc3cc2C#N)sc(C(C)=O)c1C	/	/	11.5	/	19.0
O=C(Cc1n[nH]c(=O)c2ccccc12)N1CCC(n2nnc(-c3ccc(F)cc3)n2)CC1	/	/	1.3	/	-91.5
Cc1ccccc1OCCn1c(=O)sc2ccccc21	-2.2	-1.0	2.0	-12.9	63.1*!
CN(CC(=O)Nc1ccccc1Sc1ccccc1)C1CCCCC1	2.1	18.0	5.5	-25.7	64.1*
CCCCc1nc2sc3c(=O)[nH]cnc3c2c2c1CCCC2	/	-5.4	10.0	-6.8	60.7*
O=C1OCCC/C1=C\c1ccc2c(c1)OCO2	/	-27.3	5.6	-13.4	81.9*
COc1ccc(-c2cc(C(F)(F)F)nc(SCC(=O)Nc3c(C)nn(C)c3C)n2)cc1OC	/	/	5.3	/	-22.9
SMILES	Efa HMGR inh	Calpain2 inh	PGE2 EP2 inh	Furin inh	EP2 modulator
C=CCNC(=S)N(Cc1ccccc1)Cc1ccccc1	-7.3	-12.1	4.5	-26.5	60.7*
O=C(/C=C/c1ccccc1)NCCc1c[nH]c2ccccc12	/	/	74.2*	/	-133.6
O=[N+]([O-])c1cc(Cc2cc([N+](=O)[O-])c3cccnc3c2O)c(O)c2ncccc12	/	/	75.4*	/	-16.4
CC(=O)n1cc(C(C[N+](=O)[O-])SCCN)c2ccccc21 (stereo not drawn)	-4.0	-20.6	50.3*	-4.4	-50.0
CCOC(=O)c1c(-c2ccccc2)csc1NC(=O)C1CCCO1 (stereo not drawn)	-0.5	-27.1	7.6	3.6	64.3*!
CCOCCCNc1ncnc2ccccc12	/	/	6.8	/	-62.6
CC1=C/C(=N\OS(=O)(=O)c2ccccc2)C(C(C)C)=CC1=O	-3.3	-44.6	28.1	-15.2	-66.8

Screening data: PubChem, several laboratories
